Over roughly 25,000 sequences, “ln(normalized median fluorescence intensity)” has its median near 9.7; the highest 2% begin near 11. Only a selection was taken, and the highest values are over-represented in it overall.
What follows are sequences tested on PfAP2-HC AP2 domain (GST-tagged) (assay: gcPBM binding intensity (ln(normalized median fluorescence intensity)); higher = stronger DNA binding).
Outline: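 Binding of GST-tagged P. falciparum DNA-binding domains, expressed in E. coli and used at about 25 μg on average, was carried out for 1 h in 1× PBS containing 1% milk, 0.2 mg/ml BSA, 0.5% salmon testes DNA and 0.03% Triton X-100. The target was an Agilent 4 × 180k array of primer-extended double-stranded 36-bp intergenic genomic probes plus negative controls, read with Alexa488 anti-GST antibody at 488 nm. Binding intensity is the highest Masliner-normalised natural-log median intensity across replicate spots of either probe orientation.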

Sequence | gcPBM binding intensity (ln)
TAAAATATATAAAACTGTACATTTTAAAGGCACAAC [XGTACX_site8342] | 9.98
ACATCAAGCAGACACACACACACACCCACCCACCCA [CACACA_site8012] | 11.5
AAAAAAAAAAAAAACACACACACACGCATAAATATA [CACACA_site6217] | 11.5
TTTATTTATTAATACACACACACACGCCCACAAAAT [CACACA_site6253] | 10.5
CTATTTCAGAAACACACACACACAAACAAACATATA [CACACA_site978] | 10.4
AAAAAAACAGAAAACACACAAATTATCTTATAATTA [CACACA_site6282] | 9.8
TATATCAAAATACATACACACATTTGTATATACATT [CACACA_site2696] | 10
CTATTTCATGGACACACACACACAAACAAACATATA [CACACA_site4696] | 11.1
TAAAATATAAAACACACACACATATATATATATATT [CACACA_site224] | 10.3
TTTTCTAAATATTATAGTACTCTTAATAATATTAAC [XGTACX_site4222] | 9.34
CGCGCACCCAGACACACACACACACCCATATATATA [CACACA_site2203] | 10.6
ATTATATATATTTATGCACACAAAATATATTATATA [CACACA_site9244] | 9.64
AATATATATATAAATAATATACCTATATATTTTTTG [XGTACX_negctrl_site407] | 9.61
TTCTTTAAAATATTATGTACACATTGCGAACAGTTT [XGTACX_site5418] | 9.76
ATTAAATAAAAAAACACACACATATATACATATATA [CACACA_site3445] | 10.6
ATATTTACCATTGTATGTACATATATAAAATATATC [XGTACX_site3237] | 9.69
CATATATACTCATACACACACACACCGACACAGACA [CACACA_site5026] | 10.3
AAATAATTTACTTAATGTACATATATATATATATAT [XGTACX_site8594] | 9.78
AAAAAAATAAAACACACACACAAAAAAATAAAAATA [CACACA_site465] | 10.8
ATTAGGATATATTAAAGTACTAATATAATACATTTT [XGTACX_site7386] | 9.55
TTAAAAAAAAAACACACACACATACCCATATATATA [CACACA_site5768] | 10.4
TTATTGTAAATATATGCATGTGCAAAATGAAAAAAA [TGCATGCA_site399] | 9.69
ACCTAAAAGGTATAATATATAAATAAAAAAAAAAAT [CACACA_negctrl_site134] | 9.72
TACATTCGGAGTAAAAAAAAATTTATACAATTACTT [XGTACX_negctrl_site29] | 9.44

Sequence | gcPBM binding intensity (ln)
TACGGTTGTTTATTTTGTACGTAAAAAATATATTAT [XGTACX_site8393] | 9.7
ACATATCTATCGTTTTTAATTGTATATTATTATAAC [TGCATGCA_negctrl_site144] | 9.76
GATACAAAATGGGGAACACACACATATATATATATA [CACACA_site9278] | 10.8
TATATATACATATACACACACACACCCATATATATA [CACACA_site2246] | 11.1
TTATTTATTCTATGTGCATGTTATTTTTTTTTTTCG [TGCATGCA_site262] | 9.73
GTGGTTATATATTAAGTGCATATTATAATTTTAAAC | 9.52
TATTATATTTATTTATGTACACATATACTTAAATAA [XGTACX_site1355] | 9.69
AAAAAAAACAGACACACACACAAATACATACACAAA [CACACA_site705] | 10.5
CACCCATACACATACAAACACACATTCTATATATAT [CACACA_site1600] | 10.1
ATATATATTTTATTATGTACATATAAATATTACACA [XGTACX_site4062] | 9.57
TATATATCAAGACACACACACATATATTTATTTATA [CACACA_site7733] | 11.2
AAAAAAAAAAAAAAAACACACACAACACCCATACCT [CACACA_site9208] | 10.4
AATATATAGAGAGATATGCACACTGTATGAATGCAC [CACACA_site2677] | 9.78
TTTTTTTTGTTCTATACAATTATAAAAATAAAATAT [XGTACX_negctrl_site53] | 9.06
ATATATATATATATAACACACGCAAAAAAATTAAAT [CACACA_site8395] | 10.1
TCATTTCACAGACACACACACACAAGATATTTCCTT [CACACA_site7774] | 11.1
AACAAATACAGACACACACACACACTAATAAAAAAA [CACACA_site8067] | 11.6
TTTCCAAATTGTTGACGGACACTCACGAATAGTTAT [XGTACX_site5720] | 9.63
TTATGGTATAAAAAAATACACACTTATATATATTCT [CACACA_site488] | 9.72
AAAAATAAAGAAACAGGTACGCATATATTAAGATAT [XGTACX_site8097] | 9.98
TATTATATCTTATATGTATATTCCCACAAATTATAT [GTGCAC_negctrl_site362] | 9.59
CACCCATAGAAACACACACACGCATAAAAAAAAAAA [CACACA_site1513] | 10.7
CATATATAATAATATTGTACATATATAATAATAATA [XGTACX_site3338] | 9.69
TTATACACAAAAAAAAAAATATATATATATATATAT [XGTACX_negctrl_site5] | 9.49

Sequence | gcPBM binding intensity (ln)
AGTAAAAGAAAGCACACACACATGTATATAGGTATG [CACACA_site7759] | 10.9
AGTAAAAGAAAGCACACACACATGTATATATGTATG [CACACA_site3858] | 11
AAGAAAAGCATAGATGCACACATATATATATATATA [CACACA_site8675] | 10.5
CTAAAATACGAACACACACACACATATAAATAAATA [CACACA_site7872] | 11.2
TATTTATATTTATATACACACATACATATTTATATT [CACACA_site6535] | 9.93
AAAAATAAAGGATATACACACTAATTATATATATAT [CACACA_site5550] | 9.91
ATAATATAACAATACGCACACGTATACAAAAAAAAA [CACACA_site5703] | 9.99
AAGGCAAACAAACACACACACATATATACATATATA [CACACA_site2122] | 10.4
AATACATACAGACACACACACACATATATATATATA [CACACA_site3558] | 11.5
AAAATGAACTCACGAGCACACACACCCATATATATA [CACACA_site8247] | 10.3
CATTTGCACCCGCACACACACATAAAAAGAAAAATA [CACACA_site4350] | 11.1
AGAAAAAAAAAACACACACACACACCCTCAATATAA [CACACA_site39] | 10.5
CGCACCCACAGACACACACACACATATATATATATA [CACACA_site2202] | 11.4
AAACAAAAAATTTAAAGTACAAAAATTATGATTGTT [XGTACX_site465] | 9.62
ATATATCTATATAGAAATGTATATATATATATGTGT [TGCATGCA_negctrl_site349] | 9.77
ATATATATGTATATAACATGCAACATTTAATAATAA [TGCATGCA_site1018] | 9.85
CACGCATACAGACACACACACACACGGATATAAATA [CACACA_site6445] | 11.6
TATTTCATAATAAATTGTACGCGTAGAAAACCATGA [XGTACX_site7506] | 9.99
AAAAAAAATAGACACACACACATACACATAAATATA [CACACA_site7742] | 10.5
TATATATATGGACACACACACACATATATATATATA [CACACA_site6121] | 11.3
CGTATTTATATAATTACACACCATATTTTAATTATT [CACACA_site5960] | 9.76
AATATAAGCAAATACACACACACATATATATATATA [CACACA_site3805] | 10.7
AAAACAAATAGACACGCACACAAAAAAAAAAAAAAA [CACACA_site801] | 10.3
GATGATTATATATATACGCACACTTTTTTTTTTTTT [CACACA_site2652] | 9.94

Sequence | gcPBM binding intensity (ln)
TATATATAACTTTATTGTACAAAATATTATGTATTC [XGTACX_site981] | 9.66
ATAGATATAACATATGCATGTAAAATATAACCACTC [TGCATGCA_site60] | 9.97
GATAAATTAAGACACACACACATATATTTATTTATA [CACACA_site7789] | 11.2
ATGAATTTTTCTCTACAAAAGGATATAATAAAAATA [XGTACX_negctrl_site461] | 9.37
CGAAGGTTTGGCCATGCATGTTATAAGAATATATGT [TGCATGCA_site441] | 9.51
TATACATACATACATACACACACACCGATATATACA [CACACA_site8184] | 10.8
TTTTCTTGACCTATTATTCTTCTCATAGTATAATAT [GTGCAC_negctrl_site641] | 9.62
AAAAAAAAAAAATGTGCACACGCGTACAGACAAAAA [CACACA_site2005] | 10.3
CACCCACACCAACACACACACATATATAATATATAT [CACACA_site595] | 10.6
AAGAAAATAAAAAATAAGCATAATATGATATGATAT [TGCATGCA_negctrl_site196] | 10.1
AAAAACCATTCGCACACACACATAATCTATAATATA [CACACA_site6782] | 11.1
TAATTTTTGAAACACACACACATATATATATATATA [CACACA_site94] | 10.5
TAATTTTTTAGACACACACACATATAAATATAAATA [CACACA_site6195] | 10.8
AATAGTAAAAGATATACACACACCAAAAAATATAAT [CACACA_site5293] | 10.3
GACATAGTCATATACTGTACTTTATATTATTGTGTA [XGTACX_site6636] | 9.66
ACAAAGTTTATAGAACGTACATACTTACACATATTT [XGTACX_site556] | 9.73
GTATAATTGGAAATTACACACCTTAGAATGTAACAT [CACACA_site4059] | 9.68
ATTAATATATTTACCACACACCCATTTCGATTTTAT [CACACA_site3605] | 10.3
TGGTAATCCACATACACACACACATACACATATATA [CACACA_site2727] | 10.3
AATTGTAAATTGGGCACTTATAAAAATGAACAAATA [CACACA_negctrl_site1583] | 9.71
ACTAATATGTATATATATATATATATATATATATAT [CACACA_negctrl_site141] | 9.58
AAAAAGAAAAAACTTACACACATATATACCCCCATG [CACACA_site4463] | 10.2
